The subject of assay [1] is Plasmodium falciparum Sir2 (PF13_0152, Sir2A). The experiment in a line: Plasmodium falciparum Sir2A binding compounds – biochemical, small-molecule microarray, 635 nm fluorescence, primary screen (AID 1098).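 Note: score merges spot fluorescence intensity with its signal-to-noise ratio.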 The settings on record: fluorescence 635 nm, higher = more signal.
The nature of assay [2]: probe aDKK1 binding to arrayed compounds – biochemical, biotinylated probe, 635/667 nm fluorescence, primary screen (AID 1099).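 Note: score merges 667nm spot fluorescence with signal to noise across triplicate slides; reference of the scale not given here.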 The following applies: small-molecule microarray, higher = more signal.
Assay [3] is described as follows: probe aCHRDL2 binding to arrayed compounds – biochemical, biotinylated probe, 635/667 nm fluorescence, primary screen (AID 1100). The following applies: small-molecule microarray, higher = more signal.
Assay [4] is described as follows: change in splice reporter luminescence, either direction, cell-based, HEK293, spliceosome inhibition project, primary screen (AID 1101).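 Note: HEK293 cells carrying a splicing-competent luciferase reporter gene; test concentration not given here.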 The settings on record: HEK293 splicing luciferase reporter, 24 h, higher = more signal, called active from +8 up or from −8 down.
The target of assay [5] is Fibroblast growth factor 10 (Homo sapiens) (UniProt O15520). The experiment in a line: compounds binding fibroblast growth factor 10 – biochemical, small-molecule microarray, 635 nm fluorescence, primary screen (AID 1102). The following applies: FGF10 binding, fluorescence 635 nm, higher = more signal.
The subject of assay [6] is glycogen synthase kinase-3 (GSK3A per assay name; protocol says GSK3B). The experiment in a line: compounds binding glycogen synthase kinase-3 – biochemical, small-molecule microarray, 635 nm fluorescence, GSK3A, primary screen (AID 1103). Note: the record names both GSK3A and GSK3B. The following applies: fluorescence 635 nm, higher = more signal.
Assay [7] has as its target Epidermal growth factor receptor (Homo sapiens) (UniProt P00533). Nature of the assay: compounds binding epidermal growth factor receptor – biochemical, small-molecule microarray, 635 nm fluorescence, primary screen (AID 1104).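 Note: score merges 667 nm emission intensity with spot signal to noise over triplicate slides.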 The settings on record: EGFR binding, higher = more signal.
Assay [8] concerns the target Follistatin-related protein 3 (Homo sapiens) (UniProt O95633). The experiment in a line: compounds binding follistatin-related protein 3 – biochemical, small-molecule microarray, 635 nm fluorescence, primary screen (AID 1105).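 Note: score merges emission near 667 nm and signal to noise per printed spot across three slides.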 The settings on record: FSTL3 binding, higher = more signal.
The target in assay [9] is Dickkopf-related protein 1 (Homo sapiens) (UniProt O94907). The experiment in a line: small molecules binding DKK1 protein – biochemical, small-molecule microarray, 635 nm fluorescence scan, primary screen (AID 1106).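 Note: score merges emission near 667 nm with signal to noise over three replicate slides.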 The following applies: higher = more signal.
The subject of assay [10] is Inhibin beta A chain (activin A). Nature of the assay: small molecules binding activin A – biochemical, small-molecule microarray, 635 nm fluorescence scan, primary screen (AID 1107).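 Note: mouse activin A protein probed at 4.33 µg/mL on printed slides; score merges bound-protein fluorescence near 667 nm with spot signal-to-noise.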 The following applies: INHBA, higher = more signal.

Active and inactive are the calls of the source.

Epidermal growth factor receptor (Homo sapiens), sequence (P00533 whole entry, looked up): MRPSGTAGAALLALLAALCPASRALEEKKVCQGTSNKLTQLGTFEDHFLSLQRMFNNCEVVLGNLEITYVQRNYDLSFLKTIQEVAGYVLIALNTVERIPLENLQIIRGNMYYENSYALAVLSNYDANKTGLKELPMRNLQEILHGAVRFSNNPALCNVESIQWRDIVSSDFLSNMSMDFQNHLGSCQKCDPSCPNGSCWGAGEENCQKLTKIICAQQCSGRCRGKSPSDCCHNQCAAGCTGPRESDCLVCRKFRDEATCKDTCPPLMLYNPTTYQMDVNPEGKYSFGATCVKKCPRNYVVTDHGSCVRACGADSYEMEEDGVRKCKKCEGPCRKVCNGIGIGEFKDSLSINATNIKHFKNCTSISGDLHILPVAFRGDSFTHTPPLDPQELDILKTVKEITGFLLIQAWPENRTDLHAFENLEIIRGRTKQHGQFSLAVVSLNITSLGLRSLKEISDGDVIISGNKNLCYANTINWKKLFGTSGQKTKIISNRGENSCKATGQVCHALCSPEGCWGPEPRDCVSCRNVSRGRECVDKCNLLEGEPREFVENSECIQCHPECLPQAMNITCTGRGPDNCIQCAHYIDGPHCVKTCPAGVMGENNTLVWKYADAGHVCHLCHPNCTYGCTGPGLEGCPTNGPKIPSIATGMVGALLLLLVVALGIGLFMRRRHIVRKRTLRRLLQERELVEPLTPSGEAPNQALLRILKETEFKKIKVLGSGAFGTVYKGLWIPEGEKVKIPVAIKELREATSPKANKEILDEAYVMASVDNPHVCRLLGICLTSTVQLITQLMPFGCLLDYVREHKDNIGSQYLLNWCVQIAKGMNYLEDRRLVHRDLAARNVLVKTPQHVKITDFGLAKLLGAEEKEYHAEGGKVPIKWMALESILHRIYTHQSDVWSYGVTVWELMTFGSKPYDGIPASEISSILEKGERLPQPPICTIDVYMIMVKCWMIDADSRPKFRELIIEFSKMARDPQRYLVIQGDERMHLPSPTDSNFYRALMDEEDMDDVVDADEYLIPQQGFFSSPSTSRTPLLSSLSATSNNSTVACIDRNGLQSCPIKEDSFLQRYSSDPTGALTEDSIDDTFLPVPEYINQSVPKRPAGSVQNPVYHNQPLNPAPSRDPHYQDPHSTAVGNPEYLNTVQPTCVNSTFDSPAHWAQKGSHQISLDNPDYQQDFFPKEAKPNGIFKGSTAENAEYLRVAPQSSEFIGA
Fibroblast growth factor 10 (Homo sapiens), sequence (O15520 whole entry, looked up): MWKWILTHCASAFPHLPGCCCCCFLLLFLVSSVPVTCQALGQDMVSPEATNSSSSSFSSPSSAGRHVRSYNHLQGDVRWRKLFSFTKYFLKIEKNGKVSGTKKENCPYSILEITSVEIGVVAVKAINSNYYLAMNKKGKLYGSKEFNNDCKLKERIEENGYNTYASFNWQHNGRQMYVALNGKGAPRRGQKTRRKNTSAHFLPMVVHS
Dickkopf-related protein 1 (Homo sapiens), sequence (O94907 whole entry, looked up): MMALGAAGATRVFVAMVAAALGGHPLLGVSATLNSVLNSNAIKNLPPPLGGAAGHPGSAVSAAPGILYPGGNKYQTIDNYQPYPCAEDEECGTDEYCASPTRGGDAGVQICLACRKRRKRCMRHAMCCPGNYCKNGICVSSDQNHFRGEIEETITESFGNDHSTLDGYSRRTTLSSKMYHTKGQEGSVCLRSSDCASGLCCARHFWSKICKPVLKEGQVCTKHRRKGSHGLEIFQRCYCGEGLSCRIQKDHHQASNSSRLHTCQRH
Follistatin-related protein 3 (Homo sapiens), sequence (O95633 whole entry, looked up): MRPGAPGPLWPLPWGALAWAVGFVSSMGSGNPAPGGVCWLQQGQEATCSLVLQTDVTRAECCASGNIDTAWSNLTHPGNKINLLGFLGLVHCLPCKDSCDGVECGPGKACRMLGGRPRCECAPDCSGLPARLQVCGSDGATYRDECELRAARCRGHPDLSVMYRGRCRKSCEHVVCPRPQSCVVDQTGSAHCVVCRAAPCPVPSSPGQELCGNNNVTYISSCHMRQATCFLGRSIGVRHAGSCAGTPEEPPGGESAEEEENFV

For the molecule `CC(C)(C)OC(=O)CC[C@]1(C(=O)N2CCCCC2)N=C(c2ccc(OCCCO)cc2)O[C@H]1c1ccccc1CN=[N+]=[N-]`, the composite z-score turned out to be 1.68 in assay [1]; 0.978 in assay [2]; 0.92 in assay [3]; 1.42 in [5]; 1.3 in [6]; 0.604 in [7]. Moreover, the composite z-score is 1.41 in assay [8], 0.414 in assay [9] and 1.21 in assay [10]. Moreover, in assay [4], the z-score was -3.65 (inactive).

On to `CN(C)CCCNC(=O)[C@@]1(Cc2ccccc2I)c2ccccc2C(=O)N(Cc2ccccc2Cl)[C@H]1c1ccc(CO)cc1`, for which the composite z-score in assay [1] was 1.56; in [2] it was 0.94; in [3], 1.33; in assay [5] it was 0.247; in assay [6], 0.122; in assay [7], -1.4. For the same molecule, the composite z-score in assay [8] was -0.509; in assay [9], -0.83; in assay [10] it was 1.03. Besides, in assay [4], the z-score is -3.68 (inactive).

As to `C=C(CCCC)/C(=C/C[C@@H](OC(=O)c1ccncc1)c1ccccc1OCCO)c1cc(C(=O)OC)ccc1OC`, the composite z-score is 0.96 in assay [1]; -0.0551 in assay [2]; -0.133 in assay [3]; 0.659 in assay [5]; 0.272 in assay [6]; 0.145 in assay [7]. The composite z-score was found to be 0.422 in assay [8], 0.135 in [9] and 0.851 in assay [10]. For the same molecule, the z-score in assay [4] is -0.322 (inactive).

Take `CCCC=C(CCC)[C@@H](NS(=O)(=O)c1ccccc1)c1ccc(C(F)(F)F)cc1`: the composite z-score in assay [1] worked out at 0.98; in assay [2], 0.965; in [3] it was 0.224; in assay [5] it was 0.867; in [6] it was 1.32; in assay [7], 0.216. Also, the values for the composite z-score in assay [8], in assay [9] and in [10] were 0.89, -0.0595 and -0.0447, respectively. For the same molecule, in assay [4], the z-score was -3.31 (inactive).

For the molecule `CCCNC(=O)[C@@H]1c2ccccc2C(=O)N(CC23CC4CC(CC(C4)C2)C3)[C@H]1c1ccc(CO)cc1`, the composite z-score stood at 1.6 in [1]; 0.831 in assay [2]; 0.718 in assay [3]; 1.12 in assay [5]; 1.15 in [6]; 0.457 in assay [7]. Moreover, the composite z-score worked out at 1.23 in [8], 1.11 in [9] and 0.425 in [10]. For the same molecule, in assay [4], the z-score is -0.254 (inactive).

For `COCCOC(=O)N1C(=O)[C@@]2(c3cc(C#Cc4ccc(OC)cc4)ccc31)[C@H](C(=O)N1CCc3cc(OC)c(OC)cc3C1)[C@H]1C(=O)O[C@H](c3ccccc3)[C@H](c3ccccc3)N1[C@@H]2c1ccc(O)cc1`, the composite z-score was 0.404 in assay [1]; -0.0986 in [2]; -0.107 in assay [3]; 1.06 in assay [5]; 1.21 in assay [6]; 0.465 in assay [7]. Further, the composite z-score amounted to 0.649 in assay [8], 0.644 in [9] and 0.837 in assay [10]. The z-score in assay [4] is -0.318 (inactive).

On to `Cc1ccc(S[C@]2(C(=O)O)CC(=O)N(C3CCCCC3)[C@@H]2c2ccc(CO)cc2)cc1`, for which the composite z-score is 1.37 in assay [1]; -0.0047 in assay [2]; 0.571 in [3]; -0.256 in [5]; 0.739 in [6]; -0.172 in assay [7]. Also, the composite z-score in assay [8] was -0.365; in assay [9], 0.234; in assay [10], 0.378. In assay [4], the z-score is 0.134 (inactive).
